AHR activator – human AHR activation | P35869 | AHR-responsive luciferase reporter cells, luminescence | activation, % at 5 µM | 320,000 compounds, 2.5% hits | AID 2796; in the data active means activation above about 47%;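 further: 0% = vehicle wells and 100% = reference agonist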
ADAM10 inh – inhibits human ADAM10. O14672. recombinant ADAM10, EDANS/DABCYL FRET peptide cleavage, 3 h. inhibition, % at 7 µM. 370,000 compounds, 0.62% hits. AID 720582;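 active means inhibition above a per-campaign cutoff equal to the mean of compounds falling between control-based bounds plus 3 SD, cut at about 20% in these data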;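 further: 0% = DMSO wells while the 100% control is not disclosed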
Target sequence (O14672 214-748 limits assumed): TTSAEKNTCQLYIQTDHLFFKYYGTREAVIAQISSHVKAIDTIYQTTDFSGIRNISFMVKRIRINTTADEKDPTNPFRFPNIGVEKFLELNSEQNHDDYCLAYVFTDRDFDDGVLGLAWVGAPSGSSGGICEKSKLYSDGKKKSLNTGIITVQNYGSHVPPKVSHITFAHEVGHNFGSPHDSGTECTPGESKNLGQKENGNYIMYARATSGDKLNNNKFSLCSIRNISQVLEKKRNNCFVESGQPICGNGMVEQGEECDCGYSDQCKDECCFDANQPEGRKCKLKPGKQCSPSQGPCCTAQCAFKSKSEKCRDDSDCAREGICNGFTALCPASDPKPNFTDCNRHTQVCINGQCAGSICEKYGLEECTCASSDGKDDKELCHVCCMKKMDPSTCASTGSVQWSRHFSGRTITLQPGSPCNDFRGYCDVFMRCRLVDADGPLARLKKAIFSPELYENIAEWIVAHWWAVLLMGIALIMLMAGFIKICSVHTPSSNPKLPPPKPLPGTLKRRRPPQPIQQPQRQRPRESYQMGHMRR
rCAG binder – binds r(CAG) RNA repeats. r(CAG) RNA repeat, TO-PRO-1 dye displacement fluorescence. inhibition, % at 3 µM. 370,000 compounds, 1.3% hits. AID 651821;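 active means inhibition above the plate cutoff, the mean of all test compounds on that plate plus 3 SD, cut at about 35% in these data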;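 further: 0% = DMSO alone and 100% = 100 µM mitoxantrone as full dye displacement; higher means more dye released from RNA so lower well fluorescence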
ADAM17 inh – inhibits human ADAM17; recombinant ADAM17, EDANS/DABCYL FRET peptide cleavage; inhibition, % at 6.95 µM; 370,000 compounds, 0.83% hits; AID 720648;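 active means inhibition above the mean of compounds lying between control limits plus 3 SD, set per campaign, cut at about 8.5% in these data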;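 further: 0% = DMSO-only wells as the low control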
GRIN3A LBD mod – NR3A (human) ligand-binding domain modulation; NR3A LBD differential scanning fluorimetry, Tm shift; 0% = protein alone, 100% = glycine-bound protein; Tm shift relative to glycine control, % at 25 µM; 340,000 compounds, 2.5% hits;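 active means melting temperature shift of at least 10% of the positive control shift, at one fixed dose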
KLK7 zymogen act – proKLK7 (human) activation, primary screen; P49862; purified proKLK7, EDANS-DABCYL substrate fluorescence; 100% is mature enzyme control, 0% vehicle; 370,000 compounds, 0.9% hits; activation, % at 7 µM;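 active means activation above the mean of all tested compounds plus 3 SD, computed per campaign excluding outliers beyond control limits, cut at about 13% in these data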
rCAG binder conf – r(CAG) RNA repeat binding, confirmation. shares compounds with rCAG binder. TO-PRO-1 dye displacement fluorescence. inhibition, % at 3 µM. 4,300 compounds, 70% hits. AID 652065;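 active means inhibition above a per-plate cutoff, the mean inhibition of sample wells plus 3 SD, cut at about 35% in these data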;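 further: loss of TO-PRO-1 fluorescence as compound displaces dye from 1x1 AA loop RNA; 0% = DMSO only wells and 100% = 100 µM mitoxantrone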
dCAG dye counter – counter-screen for rCAG RNA binders: DNA CAG dye complex inhibitors; shares compounds with rCAG binder; d(CAG) DNA oligo TO-PRO-1 dye displacement, fluorescence; inhibition, % at 3 µM; 4,300 compounds, 94% hits; AID 652068;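 active means inhibition above its plate's cutoff, the mean test-well inhibition plus 3 SD, cut at about 4.8% in these data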;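 further: 0% = DNA dye mix with DMSO and 100% = 100 µM mitoxantrone; hits displace the dye from DNA and so lower well fluorescence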
* marks the source's active call; other numbers are inactive results; . = not tested or not shown. Hits are enriched below; roughly 7% of the tested compounds scored in any of these assays.

SMILES	AHR activator	ADAM10 inh	rCAG binder	ADAM17 inh	GRIN3A LBD mod	KLK7 zymogen act	rCAG binder conf	dCAG dye counter
CCOc1ccc(S(=O)(=O)N2CCCC(C(=O)N3CCCC3)C2)cc1 (stereo not given)	-2	1	-7	-4	2	0	.	.
O=C(C1=NN[C@@H]2C(=O)N(c3cccc(C(F)(F)F)c3)C(=O)[C@H]12)C(c1ccccc1)c1ccccc1	3	10	55*	2	16*	0	27	8.9*
O=C(CSc1nnc(SCc2cccc3ccccc23)s1)Nc1ccc(C(=O)O)cc1	-2	1	67*	3	-19	0	68*	30*
CC(C)c1cc(C(=O)O)c2ccccc2n1	1	-1	40*	1	-1	0	-1	-1
O=C(NCc1ccccc1)C(C1CC1)n1c(CSCCOc2ccccc2)nc2ccccc21 (stereo not given)	.	10	0	6	.	0	.	.
CN1CCN(S(=O)(=O)c2cccc(C(=O)Oc3ccc(Br)cc3F)c2)CC1	1	5	0	3	-1	0	.	.
CCOC(=O)C1=C(C)N=c2s/c(=C\c3ccc(O)c([N+](=O)[O-])c3)c(=O)n2C1c1ccccc1OC (stereo not given)	1	2	52*	-2	0	-1	88*	64*
COc1cc(/C=C2/C(=O)NN(c3cccc(C)c3)C2=O)cc([N+](=O)[O-])c1O	1	13	39*	6	-6	0	20	6.1*
COc1cc(/C=C2/SC(=S)N(CC(=O)O)C2=O)ccc1OC(=O)c1ccco1	2	-7	41*	-2	-3	0	46*	15*
Cc1ccc(S(=O)(=O)Oc2ccccc2/C=C2/SC(=O)NC2=O)cc1	1	-1	44*	-3	-2	0	36*	7.0*
Cc1ccc(NC(=O)C2CCN(c3nnc(-n4cccc4)s3)CC2)cc1C	.	3	12	1	.	1	.	.
Cc1ccc(C(=O)O)cc1-c1ccc(/C=C2/NC(=O)N(c3ccccc3)C2=O)o1	1	-48	62*	-13	0	2	60*	22*
O=C(COC(=O)c1c2c(nc3ccccc13)/C(=C/c1ccco1)CC2)NC1CCCC1	.	-12	68*	1	-5	0	60*	34*
Cc1ccc(CSc2nnc(SCC(=O)N/N=C/c3ccc(C(=O)O)cc3)s2)cc1	-5	0	43*	-5	-1	0	41*	11*
O=S(=O)(Nc1cccc(S(=O)(=O)N2CCOCC2)c1)c1ccc(Cl)s1	-1	-1	8	-2	1	0	.	.
C=CCn1cc(/C=N\NC(=O)c2cc3c(ccc4ccccc43)o2)c2ccccc21	-1	-31	5	-9	5	-6	.	.
CCOC(=O)C1=C(C)N=c2s/c(=C/c3ccccc3)c(=O)n2C1c1ccc(OC)c(OC)c1 (stereo not given)	2	-6	-1	-4	-2	0	.	.
CCNC(=O)N1C[C@H]2CON(C)[C@H]2C[C@H]1c1ccc(N2CCCCC2)cc1	.	-14	-1	-5	.	0	.	.
Cc1cccc(S(=O)(=O)Nc2ccc(S(=O)(=O)Nc3nccs3)cc2)c1	-1	4	6	4	-1	1	.	.
CCCCOc1ccc(C(=O)NC2CCCCN(C)C2=O)cc1 (stereo not given)	.	-2	2	-3	.	0	.	.
Cc1csc(NC(=O)CSCC(=O)O)c1-c1nc2ccccc2s1	5	-4	44*	-2	0	10	57*	19*
O=C(Cc1ccccc1)N1O[C@H]2C=C[C@@H]1C2	.	-7	3	-4	.	0	.	.
CCc1ccc(NC(=O)c2ccc3c(c2)C(=O)N(Cc2ccco2)C3=O)cc1	15	1	35*	-3	-1	0	23	14*
C/C(=N\NC(=O)c1ccccc1)c1cc2cc([N+](=O)[O-])ccc2oc1=O	6	2	50*	1	5	0	44*	15*

Screens from PubChem BioAssay.
